A short description of the experiment: NCI Yeast Anticancer Drug Screen. Data for the rad18 strain (AID 177). As to conditions: S. cerevisiae rad18 mutant growth inhibition, stronger effect = higher value. As for the experimental part:
Growth inhibition of yeast strains with defined genetic alterations is measured as a screen for potential anti-cancer activity. Selected strains with alterations in DNA damage repair or cell cycle control were exposed to compounds and growth inhibition was measured relative to vehicle treated controls. The strain used in this assay is rad18

About 79,000 compounds went through this panel and 15% of them were active in at least one assay; those are over-represented in the sample as a whole. Unmarked numbers belong to inactive results. Active and inactive are the calls of the source. Cut-off read from the data, not from the text of the source: active = growth inhibition above about 70%; inactive = the rest.

The source of these data is PubChem BioAssay (NCI).

Take `COc1cc2c(cc1C[N+](C)(C)CSc1ccccc1)-c1ccccc1CC2`: the growth inhibition is 9% (at 1.2 µM); 12% (at 3.7 µM); 77% (active) (at 11.0 µM); 99% (active) (at 33.0 µM); 99% (active) (at 100.0 µM).
Consider `CCOc1ccc(C(=O)CCC(=O)O)c(C)c1`, for which the growth inhibition (at 1.2 µM) is -2%; the growth inhibition (at 3.7 µM) is -4%; the growth inhibition (at 11.0 µM) is -6%; the growth inhibition (at 33.0 µM) was -16%; the growth inhibition (at 100.0 µM) is -17%.
As for `O=C1C=CC(=O)N1c1ccc(N2C(=O)C=CC2=O)cc1`, the growth inhibition reads like this: (at 1.2 µM) 46%; (at 3.7 µM) 90% (active); (at 11.0 µM) 100% (active); (at 33.0 µM) 100% (active); (at 100.0 µM) 99% (active).
With `CCCCCCSc1nc(COC(=O)NC)c(COC(=O)NC)n1C`, the growth inhibition runs as follows: (at 1.2 µM) -1%; (at 3.7 µM) -1%; (at 11.0 µM) -1%; (at 33.0 µM) 33%; (at 100.0 µM) 98% (active).
With `C=C1N(C)c2ccc(Cl)cc2C1(C)C`, the growth inhibition by setting is: (at 1.2 µM) -2%; (at 3.7 µM) -18%; (at 11.0 µM) -26%; (at 33.0 µM) 15%; (at 100.0 µM) 94% (active).
Taken in the same sequence, the figures for `CN[C@@H]1C[C@H]2O[C@@](C)([C@@H]1OC)n1c3ccccc3c3c4c(c5c6ccccc6n2c5c31)C(=O)N[C@@H]4O` were -8%, -7%, -3%, 10% and 25%.
The corresponding values for `CN(C)Cc1cccc(CN(C)C)[c]1[Sn]([Br])([c]1ccccc1)[c]1ccccc1` are 42%, 67%, 74% (active), 82% (active) and 97% (active).
Taken in the same sequence, the figures for `CCC(c1ccc(O)cc1)C(CC)c1ccc(OCCN)cc1` (stereo not given) were -7%, -6%, -6%, 0% and 91% (active).
